The values that follow come from PubChem BioAssay AID1224817 (Yan Lab, Georgia Cancer Center, Augusta University, 2016).

“And” between values parts separate entries of the source, which are not always exact repeats. Identical values can stand only once. The whole screen tested about 2,000 compounds, of which about 25 (1%) were called active. The list comes from a sample in which actives are over-represented; it also holds similar structures and randomly drawn compounds. Unmarked numbers belong to inactive results.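 The calls were made as follows: active = log2 luciferase ratio at or below -0.5849, meaning signal at two thirds of solvent-only control or lower; inactive = the rest.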

The nature of the test: eIF4E expression suppression, luciferase knock-in reporter – cell-based, HT1080, primary screen (AID 1224817).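 Also: luciferase reports endogenous eIF4E expression since it is co-expressed from the native EIF4E locus.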 As to conditions: HT1080 EIF4E-luc2 knock-in reporter, 16 h, at 2.5 µM, active compounds read low.
Consider `COc1ccc(C[N+](C)(C)N)cc1OC`, for which the log2 luciferase activity ratio is -0.225.
Take `OC(Cc1ccccc1)(Cc1ccccc1)c1ccccc1`: the log2 luciferase activity ratio is -0.0177.
With `Cc1cc(N2CCOCC2)nc2ccc(Cc3ccc4nc(N5CCOCC5)cc(C)c4c3)cc12` the figure was 0.197; with `CCCCSCc1nc2nc(Cl)c(Cl)nc2[nH]1`, -0.0768.
With `O=C(O)Cc1c(O)ccc2ccccc12`, the log2 luciferase activity ratio is -0.364.
With `O=C(O)C1C(C(=O)O)C2C(=O)C=CC1N2Cc1ccccc1` (stereo unspecified), the log2 luciferase activity ratio was 0.0328.
For the compound `Cc1ccc(C)c(C2NC(=O)c3ccccc3N2)c1` (stereo unspecified), the log2 luciferase activity ratio was -0.685 (active).
For the compound `Nc1ccc2[nH]cc(CCC(=O)O)c2c1`, the log2 luciferase activity ratio is -0.0435.
Turning to `Cc1ncc(COP(=O)(O)O)c(C)c1O`, the log2 luciferase activity ratio is 0.148.
As to `CN(C)CCN(c1ccccn1)c1ccccn1`, the log2 luciferase activity ratio is -0.0299.
For the compound `Oc1c(Cl)cc(C(c2cc(Cl)c(O)c(Cl)c2)C(c2cc(Cl)c(O)c(Cl)c2)c2cc(Cl)c(O)c(Cl)c2)cc1Cl`, the log2 luciferase activity ratio is -0.198.
For `O=C(O)CNc1ccc(C(=O)O)cc1` the value was -0.647 (active); for `Cc1ccn2c(CCc3nnc4cc(C)ccn34)nnc2c1`, -0.0744; for `CN(C)Cc1ccc(O)c(CN(C)C)n1`, -0.0218.
On to `Cc1ccc2nc(-c3ccc(NC(=O)c4ccc(N)cc4)c(S(=O)(=O)O)c3)sc2c1`, for which the log2 luciferase activity ratio is 0.394.
Take `Cc1c2ccccc2c(CSC(=N)N)c2ccccc12`: the log2 luciferase activity ratio was -2.19 (active).
With `C/C(=N\[N+](C)(C)C)c1ccc(C)c(C)c1`, the log2 luciferase activity ratio was -0.284.
`CC1CN(CCO)CCN1c1ccccc1` (stereo unspecified): the log2 luciferase activity ratio is 0.393.
For the compound `O=C(O)C1CC[N-]CC1.O=C(O)C1CC[N-]CC1.[NH2-].[NH2-].[Pt+4]`, the log2 luciferase activity ratio was 0.578.
Regarding `O=C(CSc1nc2ccccc2s1)c1sc2sc3ccccc3[n+]2c1[O-]`, the log2 luciferase activity ratio is 0.244.
`CNC(c1ccncc1)C(NC)c1ccncc1` (stereo unspecified): the log2 luciferase activity ratio is 0.0459.
Take `CCCNc1ncnc2[nH]ncc12`: the log2 luciferase activity ratio was -0.531.
For `O=C(O)c1nnsc1-c1csnn1` the value was -0.0043.
As for `Nc1ccc(S(=O)(=O)NCCS(=O)(=O)O)cc1`, the log2 luciferase activity ratio was -0.13.
Regarding `CC(C)=CCNc1ncnc2c1c(C#N)cn2C1OC(CO)C(O)C1O` (stereo unspecified), the log2 luciferase activity ratio is -0.135.
Turning to `Cc1cc(=O)oc2c(OS(C)(=O)=O)c(OS(C)(=O)=O)ccc12`, the log2 luciferase activity ratio is 0.0541.
Take `CN(C)CCC(=O)[C@@]1(O)CC[C@H]2[C@@H]3CC=C4C[C@@H](O)CC[C@]4(C)[C@H]3CC[C@@]21C`: the log2 luciferase activity ratio was 0.263.
With `O=C(O)CSCC(=O)c1ccccc1`, the log2 luciferase activity ratio was -0.355.
Regarding `O=C(O)[C@H](c1ccccc1)[C@@H](C(=O)O)c1ccccc1`, the log2 luciferase activity ratio is -0.0929.
`COC1/C=C\C=C(/C)C(=O)NC2=CC(=O)C(N)=C(CC(C)CC(OC)C(O)C(C)C=C(C)C1OC(N)=O)C2=O` (stereo unspecified): the log2 luciferase activity ratio was -1.05 (active).
As for `O=C(O)c1ccc(Cc2ccccc2C(=O)O)cc1`, the log2 luciferase activity ratio is -0.21.
Take `C=C1C(=O)OC2C1C(OC(=O)/C(C)=C/COC(C)=O)CC1(CO1)C1C(O)C=C(C)C21` (stereo unspecified): the log2 luciferase activity ratio was -0.477.
In the case of `Cc1ccc(S(=O)(=O)OCC(=O)O)cc1`, the log2 luciferase activity ratio was 0.01.
For `O=C(O)/C(=C/c1ccccc1)c1ccccc1` the value was -0.172; for `O=C1C(Cl)=C(Sc2nnc3c4ccccc4c4ccccc4c3n2)C(=O)c2ccccc21`, 0.552.
With `CCCCCC[C@H]([C@H](C)O)n1cnc2c(N)ncnc21` the figure was -0.0979.
Consider `O=c1ccc2nc3ccc(O)cc3oc-2c1`, for which the log2 luciferase activity ratio was -0.212.
With `NCC(=O)Nc1ccccc1` the figure was -0.679 (active).
For `O=C(O)c1cccc(CN2CCCCC2)c1` the value was 0.0092; for `CSc1nc(C)cc(Nc2ccc(O)c(CN3CCOCC3)c2)n1`, 0.0575.
As to `CC(=O)[C@H]1CC[C@@H]2[C@]1(C)CC=C1[C@]23C=C[C@]2(C[C@@H](O)CC[C@]12C)C(C(=O)O)C3C(=O)O` (stereo partly specified), the log2 luciferase activity ratio is -0.137.
With `NNC(=O)CCc1ccc2ccc3ccccc3c2c1`, the log2 luciferase activity ratio is -0.0063.
As to `O=C(O)C(C1NCCS1)N1C(=O)c2ccccc2C1=O` (stereo unspecified), the log2 luciferase activity ratio is -0.326.
For `O=C(O)CC(C(=O)O)c1ccccc1[N+](=O)[O-]` (stereo unspecified), the log2 luciferase activity ratio is -0.346.
For `OC(c1cc(C23CC4CC(CC(C4)C2)C3)nc2c(Cl)cc(Cl)cc12)C1CCCCN1` (stereo unspecified) the value was 0.104.
Turning to `Cc1ccc(C2(C)CC/C(=N/N=C3/CCC(C)(c4ccc(C)c(C)c4)c4cc(C)c(C)cc43)c3cc(C)c(C)cc32)cc1C` (stereo unspecified), the log2 luciferase activity ratio was 0.135.
As for `N=c1ncn(C/C=C/c2ccccc2)c2nc[nH]c12`, the log2 luciferase activity ratio was 0.287.
With `CC1/C=C/C=C/CC/C=C/C=C/C=C/C=C/C(OC2OC(C)C(O)C(N)C2O)CC2OC(CC(O)C(O)CCC(O)CC(O)CC(O)CC(=O)OC(C)C(C)C1O)CC(O)C2C(=O)O` (stereo unspecified) the figure was -0.0951 and -0.0559; with `O=[N+]([O-])c1cc(Cl)cc2c1nc(NCCO)c1ccccc12`, 0.0337.
With `OCC1OC(n2cnc3c(/C=C(/O)c4ccccc4)ncnc32)C(O)C1O` (stereo unspecified) the figure was 1.58; with `Cn1cnc([N+](=O)[O-])c1Sc1nc(N)nc2c1ncn2C1CC(O)C(CO)O1` (stereo unspecified), -0.645 (active).
`NCc1ccc(C(=O)O)cc1`: the log2 luciferase activity ratio was 0.304.
As to `COc1c2c(cc3c1[C@@H]1Oc4c(ccc(O)c4CC=C(C)C)[C@@H]1CO3)OC(C)(C)C=C2`, the log2 luciferase activity ratio was -0.0761.
As to `COC(=O)[C@@]12OC[C@]34[C@H]([C@@H](O)[C@@H]1O)[C@@]1(C)C=C(OC5OC(CO)C(O)C(O)C5O)C(=O)[C@@H](C)[C@@H]1C[C@H]3OC(=O)[C@H](OC(=O)/C=C(\C)C(C)C)[C@@H]24` (stereo partly specified), the log2 luciferase activity ratio is 0.215.
For `Cc1cc(N)c2cc(OCCOc3ccc4nc(C)cc(N)c4c3)ccc2n1` the value was -0.0306.
Regarding `N[C@H](C(=O)O)[C@H]1ON=C(Cl)[C@@H]1O`, the log2 luciferase activity ratio is -0.333.
Turning to `C/C=C/c1cc2c(c(=O)o1)C(=O)[C@@H](O)[C@H](C)O2`, the log2 luciferase activity ratio was 0.166.
As to `O=C(O)C/C=C/CC(=O)O`, the log2 luciferase activity ratio is -0.0603.
For `NC(N)=NC(N)=Nc1ccc(S(N)(=O)=O)cc1` the value was -0.0076.
In the case of `CN(CCc1ccccn1)c1ccc2c(c1)C(=O)c1ccccc1-2`, the log2 luciferase activity ratio was 0.213.
With `N#CC[N+]1(Cc2ccccn2)CCCC1` the figure was -0.0477.
